Many of the other results were omitted from the sample, so hits are more common in it than they were.
Giardia FBPA inh – Giardia lamblia aldolase inhibition | hit rate 0.71% among 290,000 | AID 2451 | Potency, µM (highest dose often 59.6 µM), inactives show at the top dose activity, negative = inhibition, actives largely listed as inhibitors | A8B2U2 | purified Giardia FBPA; also: potency is read from the fitted curve at half-maximal effect; % is scaled to controls: 0 for no effect and ±100 for the full control effect; nearly all actives have a fitted effect of over 55% in size
Target sequence (A8B2U2 whole entry, looked up): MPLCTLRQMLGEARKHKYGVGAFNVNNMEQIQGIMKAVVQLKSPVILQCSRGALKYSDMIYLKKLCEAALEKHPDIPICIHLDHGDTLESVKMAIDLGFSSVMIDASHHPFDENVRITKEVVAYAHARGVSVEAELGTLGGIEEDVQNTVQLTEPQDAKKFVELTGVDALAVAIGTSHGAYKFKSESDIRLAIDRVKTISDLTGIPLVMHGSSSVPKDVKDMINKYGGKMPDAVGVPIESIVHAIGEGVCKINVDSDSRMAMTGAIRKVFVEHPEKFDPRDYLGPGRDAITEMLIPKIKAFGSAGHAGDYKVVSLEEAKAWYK
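40 nM FBPA preincubated 10 min at RT with compound (up to 57.5 uM final), then substrate plus GAPDH/TPI/NAD/arsenate coupling and diaphorase/resazurin added. Fluorescence read after 20 min at RT, 525/598 nm.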
Shiga inhibitor – Shiga toxin inhibition; inhibition, % at 38.7 µM; hit rate 9.2% among 290,000; Vero cells, Shiga toxin protein synthesis inhibition reporter; in the data active = inhibition mostly above about 28%, no sharp cut-off; inactive = mostly below about 43%; also: 0% is about no effect
LmPK inhibitor – inhibitors of Leishmania mexicana pyruvate kinase; Q27686; purified LmPK, Kinase-Glo ATP luminescence, 1 h; Potency, µM (series often up to 57.5 µM), for the others: at the top dose activity change, negative = inhibition, actives largely listed as inhibitors; hit rate 0.37% among 290,000; AID 1721; also: potency is read from the fitted curve at half-maximal effect; % is scaled to controls: 0 for no effect and ±100 for the full control effect
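Kinase-Glo luminescence read after 1 h RT reaction of 0.1 nM LmPK with 0.5 mM PEP and 0.1 mM ADP. Activity scaled between uninhibited and enzyme-free controls.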
Sm TGR block – S. mansoni TGR enzyme inhibition; Q962Y6; hit rate 3% among 360,000; purified TGR, DTNB reduction, TNB absorbance 405 nm; AID 485364; Potency, µM (series often up to 114 µM), inactives show top-dose activity change, negative = inhibition, actives largely listed as inhibitors; also: potency is read from the fitted curve at half-maximal effect; % is scaled to controls: 0 for no effect and ±100 for the full control effect; nearly all actives have a fitted effect of over 60% in size
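Kinetic colorimetric format: TGR-catalysed, NADPH-driven DTNB reduction monitored via TNB absorbance. Enzyme dispensed at 20 nM; compound exposure 15 min at room temperature before reaction start.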
Tb PYK inh – T. brucei pyruvate kinase inhibition. Q57TT1. TbPYK enzyme, Kinase-Glo Plus ATP luminescence, 45 min. Potency, µM (highest dose often 76.8 µM), for inactives: at the top dose activity, negative = inhibition, actives largely listed as inhibitors. hit rate 0.12% among 410,000; also: potency is read from the fitted curve at half-maximal effect; % is scaled to controls: 0 for no effect and ±100 for the full control effect; nearly all actives have a fitted effect of over 50% in size
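Screened from lowest to highest concentration, compounds were pinned into TbPYK/substrate mixtures, and ADP (130 uM final) was added. Plates sat at room temperature for 45 min prior to Kinase-Glo Plus detection by luminescence.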
Cycloheximide cs – counter-screen hit for Shiga toxin inhibitors, cycloheximide | cell reporter, cycloheximide protein synthesis inhibition counterscreen | max response, % | hit rate 12% among 300,000 | AID 2314; in the data active = max response mostly above about 13%, no sharp cut-off; inactive = mostly below about 14%; also: read at 38.3 µM for the half of the compounds with a filed dose; 0% is about no effect
Numbers without * were called inactive; ? = inconclusive; . = no result shown. Unless noted, calls follow the shape of the dose curve; as a rule, active = well fitted curve in the direction sought with a large enough effect; inconclusive = small, poorly fitted or top-dose-only effect, or another doubt; inactive = no such curve, though single readings can be large; an effect the other way counts as inactive or inconclusive.

SMILES	Giardia FBPA inh	Shiga inhibitor	LmPK inhibitor	Sm TGR block	Tb PYK inh	Cycloheximide cs
Cc1ccc(N2C(=O)NC(=O)/C(=C\C=C\c3ccco3)C2=O)cc1	-4%	56*	10%	11µM*	-28%	61*
Cc1ccc(-n2nc(C)c(NC(=O)CCl)c2C)cc1C	4%	101*	-2%	22µM*	-1%	33*
CN(c1ccccc1)S(=O)(=O)c1ccc(NC(=O)c2ccc(-c3ccccc3)cc2)cc1	-3%	-15	3%	-15%	1%	2
COc1ccccc1N/C(=N/S(=O)(=O)c1ccc(Cl)cc1)c1ccccc1	-5%	-4	5%	10%	1%	-2
C#CCOc1ccc(C2C3=C(CC(C)(C)CC3=O)N(CC(=O)O)C3=C2C(=O)CC(C)(C)C3)cc1	-7%	-5	-1%	0%	-2%	-2
C/C=C/c1ccc2oc(-c3ccc(O)cc3)c(C)c2c1	0%	.	.	.	.	.
Cc1cccc(NC(=O)Nc2ccc(Br)cc2)n1	5%	59*	3%	7%	1%	29*
CSc1nnc(C)c(=O)n1COC(=O)c1ccc(S(=O)(=O)N(C)C)cc1	0%	-12	0%	-20%	-5%	5
CCOc1cc(-c2ccc(OC(=O)c3ccc(Cl)cc3)c(OC)c2)cc(=O)c2c(C)oc(C)c12	.	.	.	1%	-10%	.
Cc1c(Cl)cccc1NC(=O)Nc1ccc2snnc2c1	.	.	.	-4%	-5%	.
COc1cc(SC)ccc1C(=O)OCC(=O)NCCNC(=O)COC(=O)c1ccc(SC)cc1OC	.	-12	-4%	-38%	-3%	-3
COc1ccc(OC)c2sc(N3CCN(C(=O)C(C)(C)C)CC3)nc12	.	.	.	2%	-4%	.
C=CCN1CCN(C(=O)c2oc3ccccc3c2C)CC1	-15%	21	1%	2%	-10%	20*
Cc1ccsc1CN(C(=O)c1oc2cc(Br)ccc2c1C)C1CCS(=O)(=O)C1 (configuration not stated)	.	.	.	0%	3%	.
COc1cccc(-c2nc3c(c(SCC(=O)Nc4cccc(C)c4C)n2)Cc2c(CO)cnc(C)c2O3)c1	.	.	.	-2%	3%	.
CCN1C(=O)c2ccccc2C1Nc1cccc(OCCN2CCCCC2)c1 (configuration not stated)	.	.	.	.	0%	.
CC(=O)N[C@@H](C=O)[C@@H](O)[C@H](O)[C@H](O)CO	4%	-4	.	.	2%	-2
COc1cc(NC(=O)N2CCC(CN3CCCCCC3)CC2)cc(OC)c1OC	.	.	.	-24%	-1%	.
CCc1ccc(OC(C)c2nc(-c3ccc(-n4cccc4)cc3)no2)cc1 (configuration not stated)	.	.	.	-5%	1%	.
COc1cc(OC)cc(-c2nc(-c3ccccc3)no2)c1	-5%	55	1%	13%	3%	17*
O=C(Nc1cccc([N+](=O)[O-])c1)c1ccc2ccccc2c1O	-9%	38	4%	-13%	-2%	37*
N#C/C(=C\c1ccc[nH]1)C(=O)Nc1ccccc1[N+](=O)[O-]	.	67*	-17%	-25%	-6%	22*
Cc1ccc(N2C(=O)c3ccccc3C2Nc2ccccc2F)nc1 (configuration not stated)	-15%	55*	6%	36%	1%	32*
COc1cc(C2c3c(n[nH]c3C)C(=O)N2c2ccc(Br)cc2)ccc1O (configuration not stated)	7%	7	10%	4.5µM*	-6%	15*
CC(=O)Nc1cccc(/C(C)=N/NC(=O)c2ccc(Cl)cc2Cl)c1	6%	34	1%	.	-2%	15
SMILES	Giardia FBPA inh	Shiga inhibitor	LmPK inhibitor	Sm TGR block	Tb PYK inh	Cycloheximide cs
Nc1ccccc1C(=O)OCc1ccc([N+](=O)[O-])cc1	0%	76*	0%	.	-4%	33*
CC1CCCC2(C1)NC(=S)c1c(sc3c1CCCC3)N2 (configuration not stated)	7%	57	0%	6%	-39%	15*
C=CCN1C(=O)c2cccc3c(Br)ccc(c23)C1=O	9%	6	-5%	-4%	3%	4
COCC1CCCN(C(=O)c2ccc3nc(Cc4cccc(Cl)c4)oc3c2)C1 (configuration not stated)	.	89*	-3%	9%	2%	42*
COc1ccc(CNC(=O)COC(=O)CCn2c(C)csc2=O)cc1OC	.	.	.	-24%	-4%	.
CCc1ccc(NC(=O)N2CC(C)Oc3ccc(C)cc32)cc1 (configuration not stated)	.	.	.	-11%	6%	.
N/C(=N\OC(=O)c1ccc(Cl)cc1)c1ccn[nH]1	.	49*	-27%	7%	-16%	39*
O=C(Nc1ccc(C(F)(F)F)cc1)OC1CN2CCC1CC2 (configuration not stated)	5%	55*	2%	-2%	0%	32*
CC(=O)c1cc(CCC(=O)NC2CCCCCC2)oc1C	6%	-6	-6%	-1%	0%	-5
CC(=O)c1coc2c1cc(O)c1ccccc12	?	36	4%	0%	5%	13
CC1=NN(c2ccccc2)C(=O)C1N=Nc1ccccc1 (configuration not stated)	?	109*	5%	-10%	-3%	21*
N#Cc1nc(-c2cccs2)oc1NCCN1CCOCC1	-13%	-10	-2%	1%	-7%	2
C=C(C)CSc1nnc(-c2ccccc2)n1N	-7%	75*	-4%	11%	-1%	24*
O=C(CN1C(=O)NC2(CCc3ccccc32)C1=O)c1ccc2c(c1)OCCO2 (configuration not stated)	7%	70*	3%	-18%	-10%	23
CCCCNC(=O)C1(C)CCN1C(=O)c1cc(-c2cccs2)oc1C (configuration not stated)	.	.	.	.	-11%	.
O=C(COc1ccc(F)cc1)OCc1cc(=O)n2nc(C3CCCCC3)sc2n1	.	.	.	9%	-3%	.
CCN(C(=O)CSc1nc2ccccc2c2nc(CCn3c(C)nc4ccccc43)nn12)c1cccc(C)c1	.	.	.	10%	3%	.
COc1cc(CN(C(=O)c2cccc(C)c2)c2ccccn2)cc(OC)c1OC	.	.	.	-1%	-5%	.
Cc1cc(C)n2nc(-c3ccc(Br)cc3)cc2n1	-13%	.	5%	2%	0%	26*
CCOC(=O)N1CCC(NC(=O)c2cc(COc3c(C)cccc3C)on2)CC1	.	9	10%	-24%	-4%	14*
CCn1c(=O)c(C(=O)Nc2ccc(C)cc2)c(O)c2ccccc21	6%	43	1%	2%	1%	9
O=C(Nc1ccccc1)/C(=C/c1ccc(O)cc1)NC(=O)c1ccco1	1%	-11	0%	-24%	0%	-5
COc1ccc(CNc2nc(-c3ccc4c(c3)OCO4)nc3ccccc23)c(OC)c1	-1%	.	.	.	.	.
Cc1ccsc1/C=C/c1ccc2ccccc2n1	-14%	67*	?	2%	-1%	28*
S=c1[nH]nc(CSCc2ccccc2Cl)n1-c1ccccc1	9%	1	13µM*	0%	.	-3
O=C(O)c1ncc(-c2ccccc2)cn1	-16%	35	1%	1%	0%	-5
